Most compounds without a hit are left out; they make up all but 4.1% or so of the library.
ssDAF12 agonist – activates DAF-12 receptor from parasite S. stercoralis; HEK293 ssDAF-12/GRIP1 lit1-tk-luc reporter, luminescence; % of 3 µM dafachronic acid response; activation, % at 6.8 µM; actives 1% (n = 370,000); AID 652126;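 active means activation above the mean over all tested compounds plus 3 SD, cut at about 0.9% in these data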;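 further: 0% = DMSO-only wells and 100% = 3 µM delta7-dafachronic acid wells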
hcDAF12 agonist – activators of H. contortus DAF-12 nuclear receptor. HEK293 hcDAF-12 lit1-tk-luc reporter, luminescence; 0% DMSO, 100% Δ7-dafachronic acid. activation, % at 6.8 µM. actives 1.4% (n = 370,000). AID 652067;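 active means activation above the mean of all tested compounds plus 3 SD, cut at about 5.5% in these data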;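 further: 100% = response to 3 µM Δ7-dafachronic acid high control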
DAX1 inh-1 – blocks DAX1 repression of SF-1 activated StAR promoter; HEK293T StAR-luciferase reporter, SF-1/DAX-1 repression relief; inhibition, % at 6.8 µM; actives 1.1% (n = 370,000); AID 652010;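 active means inhibition above the mean over all tested compounds plus 3 SD, cut at about 3.6% in these data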;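 further: 0% = DAX-1 cells with DMSO and 100% = cells lacking DAX-1 with DMSO; higher inhibition means more luminescence from relief of DAX-1 repression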
hgDAF12 agonist – activates the H. glycines DAF-12 receptor ligand-binding domain | HEK293 GAL4-hgDAF12 UAS-luciferase reporter, agonist luminescence; normalized to butyrate control | activation, % at 6.8 µM | actives 1.8% (n = 370,000) | AID 687014;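 active means activation above a cutoff set at the mean of all screened compounds plus 3 SD, cut at about 10% in these data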;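 further: 0% = DMSO wells and 100% = sodium butyrate wells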
DAX1 inh-2 – inhibits human nuclear receptor DAX1; P51843; HEK293 Gal4-DAX1 luciferase reporter, luminescence; inhibition, % at 6.75 µM; actives 0.99% (n = 340,000); AID 504766;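 active means inhibition above the mean over all tested compounds plus 3 SD, cut at about 4.2% in these data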;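 further: 0% = DAX1-transfected cells with DMSO and 100% = empty-vector control cells with DMSO; inhibition shows as a rise in luminescence from relieved DAX1 repression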
Target sequence (P51843 207-470 limits assumed): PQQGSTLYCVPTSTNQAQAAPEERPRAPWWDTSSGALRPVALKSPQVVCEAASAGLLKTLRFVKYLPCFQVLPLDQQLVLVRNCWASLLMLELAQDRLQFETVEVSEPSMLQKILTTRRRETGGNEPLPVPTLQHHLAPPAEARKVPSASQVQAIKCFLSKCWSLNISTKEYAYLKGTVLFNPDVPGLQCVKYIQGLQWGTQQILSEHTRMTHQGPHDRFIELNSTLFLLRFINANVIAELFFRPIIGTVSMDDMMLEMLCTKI
Numbers without * were called inactive; · = no result shown.

SMILES	ssDAF12 agonist	hcDAF12 agonist	DAX1 inh-1	hgDAF12 agonist	DAX1 inh-2
CC1=[N+](CC(=O)c2ccccc2)CCn2cccc21	1.0*	4	2	9	·
CC(C)(C)OC(=O)NCc1cc2c(cc1/C=C/S(=O)(=O)NCc1ccc(F)cc1)OCO2	-1	-3	0	-5	·
Cc1ccc(C(=O)N/N=C/c2c[nH]c3ccccc23)o1	0	6.4*	0	7	0
CN1C(=O)c2ccc(C(=O)NC3CCCCC3)cc2C1=O	1.0*	0	-1	2	2
CCOC(=O)c1[nH]c2ccc(Br)cc2c1NC(=O)CCN1CCC(C)CC1	0	-1	-1	0	0
COc1ccc(-c2nc3ccc([N+](=O)[O-])cc3[nH]2)cc1	1.8*	6.3*	4.5*	19*	2
COc1ccc(S[C@]2(C(=O)N3CCN(C(C)=O)CC3)CC(=O)N(C(=O)Nc3ccc(C)c(Cl)c3)[C@@H]2c2ccc(OC)cc2)cc1	-2	-1	-1	2	·
COC(=O)c1ccc2c(=O)n(CCCCCC(=O)NC3CCCCC3)c(=O)[nH]c2c1	-1	5.8*	2	2	·
CN(C)S(=O)(=O)c1ccc(C(=O)Nc2ccccn2)cc1	-1	0	2	11*	1
Cc1[nH]n(-c2cccc(Cl)c2)c(=O)c1C=NCC(C)C	-1	3	3	10	4.3*
CCC(=O)OCCCN1CCC2(CCCCC2)C1=O	-1	1	·	0	·
Cc1cc(N2CCOCC2)n2ncc(-c3ccc(Cl)cc3)c2n1	-2	-1	-1	-3	6.7*
O=C(CSc1nccc(=O)[nH]1)Nc1ccc2c(c1)OCCO2	0	2	1	11*	4.8*
Cc1ccc(Cc2nnc3n(-c4ccccc4)nc(C(=O)c4ccccc4)n3c2=O)cc1	-1	-1	-1	-2	7.0*
O=C(N/N=C/c1cc([N+](=O)[O-])ccc1O)C12CC3CC(CC(C3)C1)C2	-2	-1	0	0	4.2*
COc1ccc(-c2nc(CN3CCCCC3c3cccnc3)c(C)o2)c(F)c1 (centres undefined)	-1	-1	0	12*	0
Cc1ccc(-c2nc3ccccc3o2)cc1NC(=O)c1ccc2c(c1)OCO2	2.0*	4	3.6*	11*	2
Nc1cccc2c1C(=O)N(c1ccccc1)C2=O	-1	1	0	4	3
O=S1(=O)CC2c3ccccc3CCN2CN1Cc1ccc(F)cc1 (centres undefined)	-2	-1	-1	-2	·
COc1cccc(NC(=O)c2cccc(Cl)c2)c1	0	4	2	12*	1
Cc1cc2c(cc1C)NC(=O)CC(C(F)(F)C(F)(F)C(F)(F)F)=N2	-1	-2	0	2	4.7*
Cc1cc(C)n(-c2cc(N3CCN(S(=O)(=O)c4ccc(C)c(C)c4)CC3)ccc2[N+](=O)[O-])n1	-1	2	0	-1	5.4*
CCCCOCCCNC(=O)C[C@H]1C(=O)N(Cc2ccc(OC)cc2)C2=CCCC[C@@]21C(=O)OCC	-2	-1	-1	3	·
Cc1ccccc1Cn1cc(CN2[C@H](Cc3ccccc3)COc3cc(Br)ccc3S2(=O)=O)nn1	-1	0	0	0	·
CCC[C@H]1[C@@H](OC(=O)NCc2cccc(Cl)c2)CC[C@@]23CCCN2C(=O)CCC[C@@H]13	-2	-4	·	2	·
SMILES	ssDAF12 agonist	hcDAF12 agonist	DAX1 inh-1	hgDAF12 agonist	DAX1 inh-2
Cc1cc(C)nc(NC(=O)CSc2nn(-c3ccccc3)c(=S)s2)n1	-1	-1	1	0	9.1*
O=C(NNc1nc2ccccc2s1)C1CC1	1	3	0	1	0
Cc1ccc(C)c(NC(=O)C(=O)NCCCN2CCOCC2)c1	-1	-1	0	11*	1
CCOC(=O)c1[nH]c2ccccc2c1NC(=S)Nc1cc(C)ccc1C	0	6.1*	-1	5	2
Cn1c(=O)c2cc(NC(=O)NCc3ccccc3)ccc2n1C/C=C/c1ccccc1	-1	1	1	11*	·
Cc1ccc(NC(=O)c2ncc(Cl)c(Cl)c2Cl)cc1C	0	5.9*	0	5	3
CCN(CC)CCCn1c2c(c(SCC(=O)Nc3cccc4ccccc34)nc1=O)CCC2	0	3	3.8*	-1	-1
O=C(NC1CCCCN(Cc2cccc(C(F)(F)F)c2)C1=O)c1ccc(Cl)cc1 (centres undefined)	-2	-4	-2	-4	·
N#Cc1ccc(C=NN2CCCCCC2)cc1	0	1	3.8*	8	2
COc1ccc(C)cc1-n1nnnc1SCc1nc2ccccc2s1	1.2*	5.9*	1	6	0
O=C(NCCSSCCNC(=O)c1ccccc1)c1ccccc1	-2	-2	-1	4	-1
NC(=O)c1ccc(-c2ccc(Br)cc2)o1	-1	-1	0	4	-1
COC(=O)[C@@]1(OC(C)=O)CC(OC(C)=O)[C@H](OC(C)=O)[C@H](OC(C)=O)C1Br (some centres undefined)	-1	-1	·	1	·
O=C(C(=O)N1CCC(CNS(=O)(=O)c2ccc(F)c(F)c2)CC1)c1cc2ccccc2o1	-1	-1	-1	1	·
COc1ccc(-c2cc(C(=O)NN=Cc3ccccc3F)[nH]n2)cc1	-1	-2	-1	3	·
CCCc1[nH]n(-c2ccc(F)cc2)c(=O)c1C=NCC1CCCO1 (centres undefined)	-2	0	-1	1	0
COc1ccc2nc(SC)c(C#N)cc2c1	-2	-1	0	2	1
COc1cc(CNc2ccc3[nH]c(=O)[nH]c3c2)ccc1OCc1ccc(C)cc1	1	4	2	12*	-2
O=C(CSc1nc2ccc(Cl)cc2[nH]1)c1cccs1	1.0*	5	1	5	1
Cc1occc1C(=O)N/N=C/c1ccccn1	1	1	2	11*	1
O=C(CNCc1ccccc1Cl)Nc1ccc2c(c1)OCCO2	-1	0	3	12*	2
COC(=O)c1sc2nc(-c3ccco3)ccc2c1N	0	3	3	11*	3
COC(=O)C1CN(Cc2ccc(Cl)cc2)CCS(=O)(=O)N1Cc1cn(Cc2ccc(Cl)cc2)nn1 (centres undefined)	-1	-2	0	-3	·
CC(=O)Nc1cccc(NC(=O)C(=O)c2cn(CC(=O)N3CCCC3)c3ccccc23)c1	1.2*	6.0*	2	5	0
C/C(=N/Nc1ccccc1[N+](=O)[O-])c1ccc([N+](=O)[O-])cc1	0	6.4*	0	1	1
COc1ccc([C@H]2OC(=O)C[C@H]2C(=O)N2CCN(c3ccccc3C(F)(F)F)CC2)cc1OC	-1	-1	0	3	·
COc1ccc(C(=O)NC2=NCCS2)cc1	0	0	2	12*	1
CSc1nc(-c2ccc(Cl)cc2)c(C#N)c(=O)n1C	-2	-1	-1	1	-1
COc1ccccc1NS(=O)(=O)c1cc(NC(=O)c2ccccc2C)ccc1N1CCOCC1	-2	0	-1	0	0
CC(CCc1ccccc1)NC(=O)c1ccc2nc(N3CCOCC3)sc2c1 (centres undefined)	-2	-1	0	1	1
